Several values for one entry are separate records, joined by “and”; a condition that tells them apart may be missing. Equal values may be shown once. The campaign covered roughly 2,100 compounds. About 1,100 (52%) were called active. About 29% were inconclusive and are not listed. The set was probably picked from earlier hits. The list shows a part of the results. Unmarked numbers belong to inactive results. The call rests on the fitted dose curve; in most records, active means well fitted inhibition curve with a large enough effect; inconclusive means small, poorly fitted or top-dose-only effect; inactive means no such curve, though single readings can be large or run the other way.
target: DNA dC->dU-editing enzyme APOBEC-3F (Homo sapiens) (UniProt Q8IUX4); assay: qHTS for inhibitors of Vif-A3F interactions: Cherry picks counterscreen; settings: HeLa A3F-eYFP/Vif cells, eYFP fluorescence, 24 h; series mostly up to 46.1 µM; activity, negative = inhibitor: at the top concentration; further: nearly all actives have a fitted effect of over 65% in size
Sequence (Q8IUX4 whole entry, looked up): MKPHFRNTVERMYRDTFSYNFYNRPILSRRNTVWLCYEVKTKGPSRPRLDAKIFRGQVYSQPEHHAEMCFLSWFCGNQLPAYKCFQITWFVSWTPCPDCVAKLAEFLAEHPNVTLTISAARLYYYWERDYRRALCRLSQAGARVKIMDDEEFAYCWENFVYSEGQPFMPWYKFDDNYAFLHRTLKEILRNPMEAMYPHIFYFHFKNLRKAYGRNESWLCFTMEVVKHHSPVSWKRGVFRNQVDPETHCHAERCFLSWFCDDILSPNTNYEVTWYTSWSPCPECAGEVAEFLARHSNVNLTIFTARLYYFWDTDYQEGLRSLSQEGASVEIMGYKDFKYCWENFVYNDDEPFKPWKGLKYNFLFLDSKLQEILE
Outline: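 HeLa cells stably expressing A3F-eYFP and Vif, cultured overnight, then treated 24 h at 37 degrees C with compounds at several concentrations; yellow fluorescence (488 nm Ex/500-530 nm Em) imaged on Acumen; MG132 positive control.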
On the % scale 0 is the no-effect control and ±100 the full control effect; potency means the concentration at half of the fitted maximal effect.

| SMILES | Potency | activity, negative = inhibitor |
| --- | --- | --- |
| COc1cc(N2CCCC2)c(OC)cc1/C=C(/C#N)c1ccc(Br)cc1 | 2.06 µM (active) |  |
| Cc1cc(NC(=O)/C(C#N)=C/c2ccc(-c3ccc(SC(F)F)cc3)o2)n(-c2ccccc2)n1 | 7.31 µM (active) |  |
| Cc1ccc(/C=C2/CNC/C(=C/c3ccc(C)cc3)C2=O)cc1 | 9.94 µM (active) |  |
| Cc1nc2cc(NC(=O)CSc3nc4c(C)cccc4cc3C#N)ccc2s1 | 13 µM (active) |  |
| Cc1ccc(/C=C/c2ccc(N(C)C)cc2)[n+](C)c1 | 15.8 µM (active) |  |
| CN(C)c1ccc(/C=C/c2ccnc3cc(Cl)ccc23)cc1 | 2.91 µM (active) |  |
| COc1ccccc1-c1nnc2sc(-c3cc4ccccc4o3)nn12 | 5.59 µM (active) |  |
| C=CCOc1c(Cl)cc(C(=S)N2CCCC2)cc1OCC | 14 µM (active) |  |
| CCOc1ccc(N(C)c2ccc(/C=C3/SC(=S)NC3=O)cc2)cc1 | 15.8 µM (active) |  |
| COc1cc(/C=C2\C(=N)N3N=C(S(C)(=O)=O)SC3=NC2=O)ccc1OC(=O)c1ccco1 |  | 29.8% |
| S=C(NN=Cc1ccccn1)Nc1ccccn1 |  | 13.5% |
| COc1ccc(CN2C(=O)C(C)Nc3ncnc(N4CCc5ccccc5C4)c32)cc1 (stereo not given) | 2.8 µM (active) |  |
| COc1ccc(-n2c(O)c(/C=N/NS(=O)(=O)c3ccc(C)cc3)c3ccccc3c2=O)cc1OC | 18.4 µM (active) |  |
| CC(C)OC(=O)c1c2c(n3ccccc13)C(=O)c1ccccc1C2=O | 8.2 µM (active) |  |
| Clc1ccccc1C1CC(c2ccccc2)=Nc2ccccc2N1 (stereo not given) |  | 2.47% |
| C[C@H]1CN([C@@H](C)CO)C(=O)Cc2cc(NC(=O)CCC(F)(F)F)ccc2O[C@H]1CN(C)S(=O)(=O)c1ccc(F)cc1 | 12.5 µM (active) |  |
| CC1C/C(=N\NC(N)=S)c2cc(Cl)ccc2S1 (stereo not given) |  | 6.56% |
| Cc1ccc(C(=O)NCCn2c(N)c(C#N)c3nc4ccccc4nc32)cc1 | 18.4 µM (active) |  |
| C/C(CC(=O)NCc1ccco1)=N\NC(=O)COc1ccc(Cl)cc1Cl | 12.5 µM (active) |  |
| N#CC1=C(N)Oc2cc(N)ccc2C1c1ccccc1F (stereo not given) | 4.98 µM (active) |  |
| CCCCNc1c(-c2ccc(SC3CCCCC3)cc2)nc2cnccn12 | 4.44 µM (active) |  |
| CN(C)c1ccc2ccc3cccc4ccc1c2c34 | 13 µM (active) |  |
| Fc1ccc(-c2cnn3c(-c4cccs4)ccnc23)cc1 | 15.8 µM (active) |  |
| CN(C)c1ccc(/C=C2\Oc3ccc(C#Cc4cccc(N)c4)cc3C2=O)cc1 | 15.8 µM (active) |  |

| SMILES | Potency | activity, negative = inhibitor |
| --- | --- | --- |
| Nc1nc2n[nH]nc2c(=O)[nH]1 | 9.2 µM (active) and 3.96 µM (active) |  |
| COc1ccc(C)c(Cn2c(-c3nonc3N)nc3ccccc32)c1 | 1.58 µM (active) |  |
| CCCC(=O)NC(c1ccc(OC)cc1)c1ccc2cccnc2c1O (stereo not given) |  | -1.01% |
| N=c1n(CC(=O)c2ccc([N+](=O)[O-])cc2)c2ccccc2n1Cc1ccccc1 | 20.6 µM (active) |  |
| COc1ccc(C(=O)C[n+]2cc(Br)cc3ccccc32)cc1 | 16.4 µM (active) |  |
| Cc1cccc(N2CCN(C(=O)c3ccncc3)CC2)c1C | 9.94 µM (active) |  |
| O=[N+]([O-])c1ccccc1C1Nc2cccc3cccc(c23)N1 |  | 9.7% |
| CCCC1=[N+](CC(=O)c2ccc(Br)cc2)CCn2cccc21 |  | -9.63% |
| CCC(C)Sc1cccc(-c2nc3cc(C)ccn3c2NC2CCCCC2)c1 (stereo not given) |  | -9.38% |
| COc1cccc(N2CC(O)=C(c3nc4ccccc4s3)C2=N)c1 | 7.9 µM (active) |  |
| CCn1c2ccccc2c2cc(NC(=O)CNCc3ccccc3OC)ccc21 | 4.98 µM (active) |  |
| CCOC(=O)N1CCN(C(=O)c2ccccc2-c2ccccc2)CC1 | 2.8 µM (active) |  |
| O=C1c2ccccc2C(=O)c2c(/C=C/N3CCCCC3)ccnc21 | 18.4 µM (active) |  |
| Nc1c(C(=O)Nc2nccs2)sc2nc(-c3cccs3)cc(C(F)(F)F)c12 | 11.2 µM (active) |  |
| Oc1ccc(C=NNC(=S)Nc2ccc(F)cc2)c(O)c1 |  | -1.61% |
| c1ccc(N=Nc2ccc3cccccc2-3)cc1 | 15.8 µM (active) |  |
| CCOC(=O)c1[nH]c(C)c(C(=O)Nc2ccc(C)cc2C)c1C | 2.23 µM (active) |  |
| N#Cc1c(C(F)(F)F)cc(-c2ccccc2)nc1SCc1nc(N)nc(N2CCOCC2)n1 | 16.4 µM (active) |  |
| CNc1ccc(/C=C/c2ccnc3ccccc23)cc1 | 20.6 µM (active) |  |
| Cc1ccc(-c2nc(SCCOc3ccccc3C)n3[nH]c(=O)cc3n2)cc1 |  | 4.56% |
| O=C1C=C(Nc2ccc(Cl)cc2Cl)CC(c2ccco2)C1 (stereo not given) | 4.98 µM (active) |  |
| O=C(/C=C/c1ccco1)N1CCc2ccccc21 |  | -25.8% |
| Cc1ccc(/C=N/NC(=O)c2nc3nc(C)cc(C)n3n2)cc1 |  | 7.3% |
| Cc1ccc(C=Nc2ccccc2C(N)=O)s1 | 3.96 µM (active) |  |

| SMILES | Potency | activity, negative = inhibitor |
| --- | --- | --- |
| C=CCN1C(=O)/C(=C/c2ccc(O)c(OC)c2)S/C1=N/c1nccs1 |  | 46.6% |
| Cc1ccc(N2C(=O)c3cccc4c(N5CCN(C)CC5)ccc(c34)C2=O)c2cccnc12 | 14 µM (active) |  |
| O=C(COC(=O)c1ccc(NS(=O)(=O)c2cccs2)cc1O)NCc1ccccc1 | 4.44 µM (active) |  |
| Cc1c2ccccc2nc2c(F)c(NC(C)C)c(F)c(F)c12 | 6.51 µM (active) |  |
| O=C(/C=C/c1cccs1)NCc1ccc2c(c1)OCO2 |  | -0.325% |
| Cc1ccc(/C=N/NC(=O)c2cc(C)oc2C)cc1 | 7.04 µM (active) |  |
| Cc1ccc(NC(=O)c2ccc([N+](=O)[O-])s2)cc1S(=O)(=O)N1CCOCC1 |  | -22.5% [at 36.9 µM] |
| CN(/N=C/c1ccc(N(C)C)cc1)C1=NS(=O)(=O)c2ccccc21 | 11.2 µM (active) |  |
| COc1ccc(-c2cc(NC=O)c3ncc(-c4ccc(OC)c(OC)c4)n3c2)cc1OC | 4.44 µM (active) |  |
| Cn1cccc1/C=C1\SC(=Nc2ccc(O)cc2)NC1=O | 6.27 µM (active) |  |
| COc1ccc(OC)c(C2CC(=O)c3c([nH]c(C(=O)OCC4CCCO4)c3C)C2)c1 (stereo not given) | 12.5 µM (active) |  |
| COc1ccc(C(=O)N/N=C/c2cc(Br)ccc2O)cc1OC |  | 16.9% |
| COc1ccc2[nH]c(C(=O)N/N=C/c3ccc(OC)c(O)c3)cc2c1 | 3.14 µM (active) |  |
| CCCCOc1ccc2c(c1)/C(=C(\C(Cl)=C(Cl)Cl)[N+](=O)[O-])N2 |  | -6.09% |
| O=C1CC(c2ccccc2)Cc2[nH]c(=O)c(-c3nc(-c4cccc(Cl)c4)cs3)cc21 (stereo not given) | 4.11 µM (active) |  |
| COc1ccc(/C=N/NC(=O)c2ccccc2Cl)cc1CSc1nc2ccccc2s1 | 4.44 µM (active) |  |
| O=Nc1ccc(O)c2ncccc12 |  | -23.5% [at 36.9 µM] |
| CN1C(=O)/C(=C\c2ccc(N(C)C)cc2)OC1=S | 1.98 µM (active) |  |
| CCOC1=C/C(=C/c2c(N)n3nc(-c4ccccc4)sc3nc2=O)C=CC1=O |  | 7.32% |
| CC(=O)/C(=C\N(C)C)Sc1ccc(Cl)cc1 |  | 4.05% [at 36.9 µM] |
| Cc1cccc2cc(C#N)c(SCC(=O)N3CC(=O)Nc4ccccc43)nc12 | 7.9 µM (active) |  |
| Cc1ccccc1OCCc1c(C)[nH]c(=S)[nH]c1=O | 2.23 µM (active) |  |
| CCc1ccc(/C=N/NC(=O)c2cc(-c3ccncc3)nc3ccccc23)s1 | 4.98 µM (active) |  |
| O=C(NCc1cc(C(F)(F)F)ccc1Cl)c1cccc2c1C(=O)c1ccc(N3CCC(Cc4ccccc4)CC3)cc1S2(=O)=O | 14 µM (active) |  |

| SMILES | Potency | activity, negative = inhibitor |
| --- | --- | --- |
| C(=C\c1c[nH]c2ccccc12)/c1ccc2ccccc2n1 | 18.4 µM (active) |  |
| CN1/C(=C\C=C(C#N)C#N)C(C)(C)c2ccccc21 | 16.4 µM (active) |  |
| CCN(CC)c1nc(C=Cc2ccc(N(C)C)cc2)c2nccnc2n1 | 0.58 µM (active) |  |
| COc1cc(N2CCCC2)c(OC)cc1/C=C1/NC(=S)NC1=O | 1.58 µM (active) |  |
| CCOC(=O)c1c(CC(C)C)csc1/N=C/C1C(=O)CCCC1=O |  | -3.7% |
| O=C1c2cccc3c(N4CCCCC4)ccc(c23)C(=O)N1c1cccc(O)c1 | 3.66 µM (active) |  |
| COc1cccc(-c2cnc3c(NC=O)cc(-c4cc(OC)c(OC)c(OC)c4)cn23)c1 | 15.8 µM (active) |  |
| O=[N+]([O-])c1ccc(-c2ccc(/C=N/Nc3nc(NCc4ccccc4)nc(N4CCOCC4)n3)o2)cc1 | 18.4 µM (active) |  |
| CCOC(=O)N1CCC(Nc2nc3ccccc3n3nnnc23)CC1 | 18.4 µM (active) |  |
| COc1ccc(N/C=C/C(=O)c2cc(OC)c(OC)c(OC)c2)cc1 | 0.498 µM (active) |  |
| CC1CC(C)(C)Nc2ccc(OC(=O)c3ccco3)cc21 (stereo not given) | 18.4 µM (active) |  |
| COCc1ccc(O)c2ncccc12 |  | -0.742% [at 36.9 µM] |
| CCOC(=O)c1cc(-c2ccccc2)sc1NC(=S)Nc1cc(C)ccn1 | 18.4 µM (active) |  |
| O=C1Nc2ccc(Br)cc2C12NNc1ccccc1O2 (stereo not given) | 14 µM (active) |  |
| CCCOc1ccc(N)cc1N |  | -4.55% |
| C[C@]12CCC[C@H](O1)c1c(cc3c(c1O)C(=O)c1c(O)cc(O)cc1C3=O)O2 | 20.6 µM (active) |  |
| N#CC1=C2SCC(O)(c3ccccc3)N2C(=O)CC1c1ccccc1 (stereo not given) | 4.98 µM (active) |  |
| CC(=O)c1cccc(NC(=O)C2CCCN(S(=O)(=O)c3cccc4nonc34)C2)c1 (stereo not given) |  | 0.106% |
| O=C(Cn1nc2c(cc1=O)CCCC2)NCc1ccc(Cl)cc1 | 16.4 µM (active) |  |
| CCNc1cc(N2CCN(C3CCCCC3)CC2)c2noc3c2c1C(=O)c1ccccc1-3 | 13 µM (active) |  |
| CCCCCCN1C[C@H](O)[C@@H](n2cc(COC(=O)c3ccccc3)nn2)C[C@@H]1c1ccc(C)cc1 |  | -0.577% |
| O=c1[nH]cnc2n[nH]nc12 | 10.3 µM (active) |  |
| C=C(NC(=O)C(=C)NC(=O)c1csc(C2=NC3c4csc(n4)C4NC(=O)c5csc(n5)C(C(C)(O)C(C)O)NC(=O)C5CSC(=N5)/C(=C/C)NC(=O)C(C(C)O)NC(=O)c5csc(n5)C3(CC2)NC(=O)C(C)NC(=O)C(=C)NC(=O)C(=C)NC(=O)C(C(C)C)NC2C=Cc3c(C(C)O)cc(nc3C2O)C(=O)OC4C)n1)C(N)=O (stereo not given) | 5.59 µM (active) |  |

From PubChem BioAssay AID651815 (National Center for Advancing Translational Sciences (NCATS), 2012)
